This is one part of a sample in which hits are shown more often than they occur.
PGK inhibitor: qHTS Assay to Find Inhibitors of Phosphoglycerate Kinase; Phosphoglycerate kinase, glycosomal (Trypanosoma brucei brucei), P07378; PGK/GAPDH coupled, Kinase-Glo luminescence, 60 min; Potency, µM (titrated, usually from 57.5 µM), for the others: top-dose activity change, negative = inhibition, most hits filed as inhibitors; hit rate 0.043% among 380,000; note: potency is the fitted concentration of half-maximal effect; nearly all actives have a fitted effect of over 60% in size
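Luminescent ATP detection (Kinase-Glo Plus) follows a 60-minute room-temperature incubation, with wells lacking PGK as controls. Buffer: 100 mM TEA (pH 7.6), 5 mM MgCl2, 0.01% Tween-20. Coupling enzyme GAPDH (100 nM final) supplies unstable 1,3-BPG in-well.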
PI4K2A inh: qHTS for small molecular inhibitors of PI4K2A | Phosphatidylinositol 4-kinase type 2-alpha (Homo sapiens), Q9BTU6 | purified PI4K2A, ADP-Glo luminescence, 1 h; active compounds read low | activity change, negative = inhibition, % at 76.9 µM | hit rate 0.13% among 420,000; in the data active = activity change below about -50%; inconclusive = mostly about -30% to -49%;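 note: -100% = wells without enzyme as full effect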
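In this quantitative HTS, ADP production by PI4K2A was quantified luminescently after 1 h at ambient temperature; 100 microM adenosine served as plate-quality control.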
PI5P4Ka inh: qHTS for Inhibitors of phosphatidylinositol 5-phosphate 4-kinase (PI5P4K); PI5P4Kalpha enzyme, ADP-Glo luminescence, 60 min; active compounds read low; max response, %; hit rate 1.2% among 330,000; AID 652105, 2013; active = max response of -50% or lower; inconclusive = between -30% and -50%; inactive = -30% or higher; note: value at the top dose of about 77 µM
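ADP-Glo luminescence end-point read after a 60 min room-temperature kinase reaction of PI5P4Kalpha plus substrate, initiated with ATP at 5 microM final. Buffer: 0.038 M HEPES pH 7.4, EGTA, 0.1% CHAPS, 5% DMSO.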
Tb PFK inh: qHTS Assay to Find Inhibitors of T. brucei phosphofructokinase. T. brucei PFK, ADP-Glo luminescence. Potency, µM (highest dose often 57.5 µM), for inactives: at the highest dose activity, negative = inhibition, actives largely listed as inhibitors. hit rate 0.17% among 330,000. AID 485367, 2010;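 note: potency is the fitted concentration of half-maximal effect; 0% = uninhibited 1x PFK enzyme wells and -100% = no-enzyme wells; nearly all actives have a fitted effect of over 60% in size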
Target sequence (O15648 whole entry, looked up): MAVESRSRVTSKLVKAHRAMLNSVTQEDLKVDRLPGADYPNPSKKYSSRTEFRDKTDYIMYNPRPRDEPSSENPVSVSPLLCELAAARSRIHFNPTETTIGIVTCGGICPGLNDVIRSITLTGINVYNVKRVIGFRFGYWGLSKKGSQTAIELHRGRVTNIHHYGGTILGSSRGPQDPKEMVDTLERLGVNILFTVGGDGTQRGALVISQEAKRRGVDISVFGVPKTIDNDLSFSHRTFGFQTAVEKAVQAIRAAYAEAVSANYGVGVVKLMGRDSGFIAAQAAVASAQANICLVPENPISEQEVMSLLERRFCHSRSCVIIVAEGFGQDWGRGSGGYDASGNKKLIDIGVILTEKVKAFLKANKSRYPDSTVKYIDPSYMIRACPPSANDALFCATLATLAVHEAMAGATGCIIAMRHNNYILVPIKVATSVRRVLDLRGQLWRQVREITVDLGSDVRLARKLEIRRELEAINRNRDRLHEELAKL
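Luminescent ADP detection (ADP-Glo, two-step: ATP depletion then ADP-to-ATP conversion for luciferase) reported PFK activity after 45 min room-temperature reaction of 1.25 nM enzyme with 0.5 mM F6P and 0.1 mM ATP at pH 8.0.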
Pin1 inhibitor: qHTS Assay to Find Inhibitors of Pin1; Pin1 FP peptide displacement, HiFluor488, 10 min; Potency, µM (doses to about 115 µM), for the others: at the top dose activity, negative = inhibition, usual class: inhibitors; hit rate 0.009% among 390,000; AID 504891, 2011; active = well fitted inhibition curve with a large enough effect in the polarisation, with a control signal flat, not every such curve was filed as active; inconclusive = small, poorly fitted or top-dose-only effect, or effect the other way, or a change in a side signal; inactive = no such curve, though single readings can be large or run the other way; the % refers to the polarisation; note: potency is the fitted concentration of half-maximal effect
Target sequence (Q13526 whole entry, looked up): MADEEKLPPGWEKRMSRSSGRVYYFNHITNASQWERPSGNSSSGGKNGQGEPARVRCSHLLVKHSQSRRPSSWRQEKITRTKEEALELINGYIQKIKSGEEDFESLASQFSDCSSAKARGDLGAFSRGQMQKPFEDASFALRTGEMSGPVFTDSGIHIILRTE
ADP-Glo counter: qHTS for Inhibitors of PI5P4K: ADP-Glo counter assay; shares compounds with PI5P4Ka inh; ADP-Glo detection counter-screen, luciferase luminescence, no enzyme; Potency, µM (series often up to 76.9 µM), for the others: top-dose activity change, negative = inhibition, hits mostly inhibitors; 1,100 tested, under 10 active
An asterisk follows results filed as active; i = inactive; ? = inconclusive; nt = not tested or not shown; [ ] = remark or other dose. Unless noted, calls come from the whole dose curve; as a rule, active = well fitted curve in the direction sought with a large enough effect; inconclusive = small, poorly fitted or top-dose-only effect, or another doubt; inactive = no such curve, though single readings can be large; an effect the other way counts as inactive or inconclusive. Unless noted, % is set by controls: 0 for no effect and ±100 for the full control effect.

SMILES	PGK inhibitor	PI4K2A inh	PI5P4Ka inh	Tb PFK inh	Pin1 inhibitor	ADP-Glo counter
CCN1C(=O)c2ccccc2C1Nc1ccc(OCCN2CCCCC2)cc1 (stereo not given)	nt	-1	nt	nt	nt	nt
N#Cc1c(NC(=O)CSc2ncnc3sccc23)oc(-c2ccco2)c1-c1ccco1	5%	-27	-79*	-28%	?	4%
CC(=O)Nc1ccc(/C=N/NC(=O)c2cc(-c3ccco3)nc3ccccc23)cc1	2%	1	0	-12%	34%	nt
COCCNC(=O)C(c1ccc(Cl)cc1)N(Cc1ccco1)C(=O)CCC(=O)Nc1ccccn1 (stereo not given)	9%	-5	-53*	1%	4%	2%
O=C(CCCCn1ccc(=O)[nH]c1=O)Nc1ccc(O)c(C(=O)O)c1	i	0	-8	nt	0%	nt
Cc1ccc2c(c1)N(CC(=O)N1CCCCCC1)C(=O)C(C)O2 (stereo not given)	-7%	-1	-73*	2%	-6%	3%
CCN(CC)C(=O)CSc1nc2ccccc2c(=O)n1-c1cccc(OC)c1	2%	-1	9	1%	-1%	nt
CCCCCCC(=O)NC1CCCCN(Cc2cccc(Cl)c2)C1=O (stereo not given)	nt	2	nt	nt	nt	nt
O=C(CNC(=O)c1cccc(OC(F)F)c1)OCc1cc(=O)n2cc(Br)ccc2n1	-3%	-7	-56*	-20%	?	-3%
O=C(c1cc2ccc3cccnc3c2[nH]1)N1CCN(c2ccc(Cl)cc2)CC1	-7%	-3	nt	nt	7%	nt
COc1ccc(/C=C2\SC(=Nc3ccccc3)NC2=O)cc1	nt	nt	nt	1%	nt	nt
O=C(CSc1nc2c(cnn2-c2cccc(Cl)c2)c(=O)[nH]1)NCC1CCCO1 (stereo not given)	1%	-2	nt	1%	2%	-6%
Cc1ccccc1C(=O)Nc1ccc(C(=O)N2CCCC(N(C)C)c3ccccc32)cc1 (stereo not given)	nt	-2	nt	nt	nt	nt
CC(=O)N1CCN(S(=O)(=O)c2ccc3c(c2)oc(=O)n3C)CC1	nt	-8	nt	nt	nt	nt
COc1cc(NC2=Nc3cccc4cccc2c34)cc(OC)c1OC	-2%	2	-50*	-2%	73%	-3%
O=C(Cc1ccccc1)Nc1nnc(-c2cccnc2)s1	nt	-4	nt	nt	nt	nt
O=C(COC(=O)C1CCCCC1)Nc1ccccc1OC(F)F	-2%	2	-68*	-2%	-1%	-5%
CC(C)(C)OC(=O)Cc1nnc(C(C(=O)OCc2ccccc2)c2ccccc2)s1 (stereo not given)	nt	nt	nt	nt	-2%	nt
O=C(Nc1nnc(-c2ccc(Cl)cc2)o1)c1nc2ccccc2s1	-6%	1	-50*	3%	6%	-1%
CCCCCCCCN1C(=O)[C@@H](CC(=O)N2CCC(c3ccccc3)CC2)C[C@@]2(C(=O)OC)C1=C[C@H](COCc1ccccc1)O[C@@H]2C	nt	4	nt	nt	nt	nt
COc1ccc(-c2cc(C(=O)N(C)CC(=O)Nc3cccc(F)c3)c3ccccc3n2)cc1	-6%	0	3	6%	59%	nt
O=C(NCc1ccc(F)cc1)C1CCN(c2cnccn2)CC1	-5%	0	-53*	?	6%	1%
COC(=O)c1ccc([C@H]2Nc3ccc(S(=O)(=O)Nc4ccc(C)cc4)cc3[C@H]3C=CC[C@H]32)cc1	-6%	-6	nt	nt	-11%	nt
CN(C)C(=S)NCc1ccccc1	-1%	-11	-54*	-1%	0%	-7%
CCOC(=O)N1CCN(C(=O)CCS(=O)(=O)c2ccc3c(c2)CCN3C(=O)CC)CC1	-3%	-1	?	5%	0%	-2%
SMILES	PGK inhibitor	PI4K2A inh	PI5P4Ka inh	Tb PFK inh	Pin1 inhibitor	ADP-Glo counter
CCc1nnc(NC(=O)CC(=O)Nc2ccccc2C(=O)O)s1	11%	-8	nt	2%	-5%	nt
CC(C)(C)n1nnnc1SCC(=O)Nc1nn(-c2ccccc2)nc1C(N)=O	-5%	0	-58*	-1%	1%	-2%
CCOC(=O)C1=C(N)N(c2ccccc2)C(=O)C1	-9%	-7	-58*	2%	-1%	-5%
Cc1ccc(NC(=O)c2ccc3c(c2)NC(=O)CS3)nc1	5%	-3	-57*	-15%	40%	-9%
Cc1cc(/C=C2\SC(=S)NC2=O)c(C)n1C1CC1	5%	-1	nt	7%	?	nt
COc1cc(/C=c2\s/c(=C\C(=O)C(C)(C)C)[nH]c2=O)cc(OC)c1OC	-8%	0	8	-7%	?	nt
c1nc(NCCc2cnc[nH]2)c2ccc(-c3ccc4c(c3)OCO4)cc2n1	nt	nt	nt	nt	6%	nt
Cc1ccsc1CN(C)c1ncnc2ccc(-c3ccoc3)cc12	nt	-12	nt	nt	nt	2%
O=C(/C=C/c1ccccc1)NC(=S)NNC(=O)c1ccco1	-4%	2	-23	0%	nt	nt
CCCc1cc(=O)oc2cc(C)c(CN3CCCC3)c(O)c12	-5%	?	-81*	?	?	-10%
CCCCN(C(=O)c1cccc(-n2cccc2)c1)c1c(N)n(CCC)c(=O)[nH]c1=O	-26%	0	-61*	?	-9%	2%
COc1cc(Cl)c(C)cc1NC(=O)CSc1sc2c(O)cc(=O)[nH]c2c1C#N	-4%	-8	-73*	-3%	?	-6%
Cc1ccc(-c2csc3ncnc(NCCC(=O)O)c23)cc1C	i	-1	nt	1%	6%	-2%
COC(=O)c1cc(-c2cccc(C(C)C)c2)c(=O)n2c1CCC2	nt	-3	nt	nt	nt	nt
O=C(NCC1CC1)c1ccc(Nc2nc3ccc(Br)cc3[nH]2)cc1	-2%	-4	-56*	-8%	-2%	3%
CCCN(C(=O)c1ccc([N+](=O)[O-])c(C)c1)c1c(N)n(Cc2ccccc2)c(=O)[nH]c1=O	-6%	-3	6	1%	6%	nt
O=C(COc1ccccc1/C=C1\SC(=O)NC1=O)Nc1ccccc1	-8%	-4	?	-8%	-17%	nt
COc1ccc(N2CC(O)=C(c3nc(-c4ccccc4)cs3)C2=N)cc1	-9%	-2	-53*	-1%	-3%	-2%
NNC(=O)c1ccc([N+](=O)[O-])c(CS(=O)(=O)c2ccc(Cl)cc2)c1	-3%	-8	0	10%[0.46 µM]	-2%	nt
COc1ccc(Cc2c(-c3ccco3)nc3ccc(Br)cn23)c(C)c1	nt	?	-60*	nt	nt	-6%
O=C(CN1C(=O)S/C(=C\c2cccs2)C1=O)Nc1ccc(C(=O)O)c(O)c1	-8%	3	?	3%	-4%	nt

Screens as filed in PubChem BioAssay.
